Source: PubChem BioAssay (National Center for Advancing Translational Sciences (NCATS))
In the library only some 19% were active in any assay of this set; here they are far more common.
DT40 TDP1 CPT = qHTS for Inhibitors of human tyrosyl-DNA phosphodiesterase 1 (TDP1): qHTS in cells in presence of CPT; chicken DT40 Tdp1-/-;hTDP1 cells + 20 nM CPT, ATP luminescence, 48 h; Potency, µM (titrated, usually from 46.2 µM), actives largely listed as inhibitors; 420,000 compounds, 12% hits; AID 686979, 2013; also: nearly all actives have a fitted effect of over 55% in size
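Chicken DT40 Tdp1-/- cells complemented with human TDP1, 400 cells/well, exposed to compounds plus 20 nM camptothecin for at least 48 h at 37 C; viability read as ATP content by CellTiter-Glo luminescence.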
IL1B secr inh = qHTS for Inhibitors of Inflammasome Signaling: IL-1-beta AlphaLISA Primary Screen | THP-1 LPS/ATP IL-1B secretion, AlphaLISA, 16 h; active compounds read low | AID 743279, 2014 | activity change, % at 57.5 µM | 360,000 compounds, 4.7% hits; in the data active = activity change below about -50%; inconclusive = mostly about -30% to -49%
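Secreted IL-1B measured by AlphaLISA bead assay after 16 h compound exposure of THP-1 cells; compounds (final up to 57.5 uM) added 1 h before LPS (250 ng/mL) and ATP (1.25 mM) stimulation; lower signal means less secretion.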
HT1080 IDH1KD tx = qHTS for induction of synthetic lethality in tumor cells producing 2HG: qHTS for the HT-1080-IDH1KD cell line. HT-1080 IDH1 knockdown viability, ATP luminescence, 48 h. Potency, µM (titrated, usually from 46.1 µM), actives largely listed as cytotoxic. 360,000 compounds, 2% hits
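Viability of IDH1-knockdown HT-1080 fibrosarcoma cells was assessed by CellTiter-Glo after 48 h at 37 °C with titrated compound; concentration-effect curves were classified by fit quality and response size.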
TDP1 cell noCPT = qHTS for Inhibitors of human tyrosyl-DNA phosphodiesterase 1 (TDP1): qHTS in cells in absence of CPT; DT40 Tdp1-/- hTDP1 cells, no CPT, ATP luminescence, 48 h; Potency, µM (titrated, usually from 46.2 µM), hits mostly inhibitors; 420,000 compounds, 15% hits; also: nearly all actives have a fitted effect of over 55% in size
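No-CPT arm: Tdp1-/-;hTDP1 DT40 cells (400/well) plus compounds, incubated ≥48 hr at 37 °C. Readout CellTiter-Glo luminescence.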
HT1080NT lethal = qHTS for induction of synthetic lethality in tumor cells producing 2HG: qHTS for the HT-1080-NT fibrosarcoma cell line; HT-1080-NT fibrosarcoma viability, CellTiter-Glo ATP luminescence, 48 h; Potency, µM (titrated, usually from 46.1 µM), actives largely listed as cytotoxic; 360,000 compounds, 1.6% hits; AID 686970, 2013;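 also: NT is the 2HG producing partner of a matched IDH1 knockdown line; nearly all actives have a fitted effect of over 55% in size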
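Read-out is CellTiter-Glo luminescence after 10 minutes at room temperature, following 48 hours' compound treatment of HT-1080-NT cells (750 cells/well, RPMI, 5% FBS, 37 degrees C).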
Numbers stand for hits; [ ] = another dose, or the depositor's remark. Unless noted, calls follow the shape of the dose curve; as a rule, active = well fitted curve in the direction sought with a large enough effect; inconclusive = small, poorly fitted or top-dose-only effect, or another doubt; inactive = no such curve, though single readings can be large; an effect the other way counts as inactive or inconclusive.

Screening CCOC(=O)c1cc(-c2ccncc2)nc2c1c(C)nn2-c1ccccn1 returned DT40 TDP1 CPT inconclusive, IL1B secr inh inactive, HT1080 IDH1KD tx inactive, TDP1 cell noCPT 16µM and HT1080NT lethal inactive.
Screening CCS(=O)(=O)N1CCC(C(=O)Oc2ccc(C)c(C)c2)CC1 returned DT40 TDP1 CPT inactive, IL1B secr inh inactive, HT1080 IDH1KD tx inactive, TDP1 cell noCPT inactive and HT1080NT lethal inactive.
CCOc1ccc2ccccc2c1/C=N/NC(=O)CNC(=O)Cc1ccccc1 was read as DT40 TDP1 CPT 18.4µM, IL1B secr inh inactive, HT1080 IDH1KD tx inactive, TDP1 cell noCPT inactive and HT1080NT lethal inactive.
O=C(NC(Cc1ccccc1)C(=O)O)c1cccnc1Cl (stereo not given) was read as DT40 TDP1 CPT inactive, IL1B secr inh inactive, HT1080 IDH1KD tx inactive, TDP1 cell noCPT inactive and HT1080NT lethal inactive.
For O=[N+]([O-])c1ccc2c(c1)-c1ccccc1C2=NO the results were DT40 TDP1 CPT 18.4µM, IL1B secr inh -74.7, HT1080 IDH1KD tx inactive, TDP1 cell noCPT 16.4µM and HT1080NT lethal inactive.
For CCCn1c2ccccc2c2cnn(CC(=O)N(C)c3ccc(F)cc3)c(=O)c21 the results were DT40 TDP1 CPT 18µM and TDP1 cell noCPT 18µM.
For c1ccc(CCNc2nc(-c3ccncc3)cs2)cc1 the results were DT40 TDP1 CPT inconclusive, IL1B secr inh -59.6, HT1080 IDH1KD tx inactive, TDP1 cell noCPT inconclusive and HT1080NT lethal inactive.
O=C(c1cccc(Cl)c1)N1CCN(Cc2ccc3c(c2)OCO3)CC1 was read as DT40 TDP1 CPT inactive, IL1B secr inh inactive, HT1080 IDH1KD tx inactive, TDP1 cell noCPT inactive and HT1080NT lethal inactive.
For CCn1cc([N+](=O)[O-])c(C(=O)N2CCCCCC2)n1 the results were DT40 TDP1 CPT inactive, IL1B secr inh inactive, HT1080 IDH1KD tx inactive, TDP1 cell noCPT inactive and HT1080NT lethal inactive.
Screening CC1CCN(S(=O)(=O)c2ccc3[nH]ccc3c2)CC1 returned DT40 TDP1 CPT inconclusive and TDP1 cell noCPT inactive.
`O=C(NCc1cccnc1)C1Cc2c(-c3ccc(Cl)cc3)ccnc2O1` (stereo not given) gave DT40 TDP1 CPT 5.8µM, IL1B secr inh inactive, HT1080 IDH1KD tx 18.4µM, TDP1 cell noCPT 8.2µM and HT1080NT lethal 5.8µM.
CCn1cc(/C=C(\NC(=O)c2ccccc2F)C(=O)N2CCN(C)CC2)c2ccccc21 was read as DT40 TDP1 CPT inconclusive, IL1B secr inh inactive, HT1080 IDH1KD tx inactive, TDP1 cell noCPT inactive and HT1080NT lethal inactive.
`O=C(/C=C/c1ccc(Cl)cc1)NC1CC2CCC1C2` (stereo not given) gave DT40 TDP1 CPT inactive, IL1B secr inh -99, HT1080 IDH1KD tx inactive, TDP1 cell noCPT inconclusive and HT1080NT lethal inactive.
Screening Cc1cc(Nc2cccc([N+](=O)[O-])c2)c2cccc(C)c2n1 returned DT40 TDP1 CPT inconclusive, IL1B secr inh -95.5, HT1080 IDH1KD tx inactive, TDP1 cell noCPT 20.6µM and HT1080NT lethal inconclusive.
Screening O=C(CSc1ncc(-c2ccccc2)[nH]1)Nc1ccccc1 returned DT40 TDP1 CPT inconclusive, IL1B secr inh inactive, HT1080 IDH1KD tx inactive, TDP1 cell noCPT inconclusive and HT1080NT lethal inactive.
COc1ccc(C(=O)OCC(=O)NC2CC2)cc1F was read as DT40 TDP1 CPT inactive, IL1B secr inh inactive, HT1080 IDH1KD tx inactive, TDP1 cell noCPT inactive and HT1080NT lethal inactive.
For Cc1cccc(OCC(O)Cn2c(=N)n(Cc3ccccc3)c3ccccc32)c1 (stereo not given) the results were DT40 TDP1 CPT inconclusive, IL1B secr inh -54, HT1080 IDH1KD tx inactive, TDP1 cell noCPT 21µM and HT1080NT lethal inactive.
Screening CN1CC=C2C(C#N)=C(N)C(C#N)(C#N)[C@H](c3cccc(Cl)c3)C2C1 (stereo not given in full) returned DT40 TDP1 CPT inconclusive, IL1B secr inh inactive, HT1080 IDH1KD tx inactive, TDP1 cell noCPT 23.1µM and HT1080NT lethal inactive.
`Cn1c(-c2ccccc2O)cc2ccccc21` gave DT40 TDP1 CPT inconclusive, IL1B secr inh inactive, HT1080 IDH1KD tx inactive[9.24 µM], TDP1 cell noCPT 18µM and HT1080NT lethal inconclusive.
`O=C(Cc1ccc(N2CCNC2=O)cc1)N1CCCC(Nc2cccc(F)c2)C1` (stereo not given) gave DT40 TDP1 CPT 2.91µM, IL1B secr inh inactive, HT1080 IDH1KD tx 5.8µM, TDP1 cell noCPT 2.06µM and HT1080NT lethal inconclusive.
Screening COc1ccc(/C=C2/SC(=S)N(CCCC(=O)Nc3ccc(O)cc3)C2=O)cc1OC returned DT40 TDP1 CPT inconclusive, IL1B secr inh inactive, HT1080 IDH1KD tx inactive, TDP1 cell noCPT 14.6µM and HT1080NT lethal inactive.
Screening CC1CN(C(=O)COC(=O)Cc2ccc(Cl)cc2)CC(C)O1 (stereo not given) returned DT40 TDP1 CPT inactive, IL1B secr inh inactive, HT1080 IDH1KD tx inactive, TDP1 cell noCPT inactive and HT1080NT lethal inactive.
CC1CCCCC1NC(=O)COC(=O)c1c2c(nc3ccccc13)/C(=C/c1ccco1)CC2 (stereo not given) was read as DT40 TDP1 CPT 16µM, IL1B secr inh inactive, HT1080 IDH1KD tx inactive, TDP1 cell noCPT 15µM and HT1080NT lethal inactive.
Screening O=C(COC(=O)c1ccc(F)c(S(=O)(=O)N2CCOCC2)c1)NCc1ccccc1 returned DT40 TDP1 CPT inactive, IL1B secr inh inactive, HT1080 IDH1KD tx inactive, TDP1 cell noCPT inactive and HT1080NT lethal inactive.
`Cc1cccc[n+]1CC(=O)c1ccc([N+](=O)[O-])cc1` gave DT40 TDP1 CPT 21µM, IL1B secr inh inactive, HT1080 IDH1KD tx inactive, TDP1 cell noCPT 16µM and HT1080NT lethal inactive.
COc1ccc(-c2cc(NCCc3ccncc3)n3ncnc3n2)cc1 was read as DT40 TDP1 CPT inactive, IL1B secr inh -66, HT1080 IDH1KD tx inactive, TDP1 cell noCPT inactive and HT1080NT lethal inactive.
Screening COc1ccc(NC(=O)C(c2cccc3ccccc23)n2c(=O)c(-c3ccco3)nc3ccccc32)cc1 (stereo not given) returned DT40 TDP1 CPT inconclusive, IL1B secr inh inactive, HT1080 IDH1KD tx inactive, TDP1 cell noCPT inactive and HT1080NT lethal inactive.
For C/C(=N\Nc1ccc(C(=O)O)cc1)c1ccc(S(=O)(=O)NCc2ccco2)cc1 the results were DT40 TDP1 CPT inactive, IL1B secr inh inactive, HT1080 IDH1KD tx inactive, TDP1 cell noCPT inactive and HT1080NT lethal inactive.
CCN(CC)C(=O)CSc1nnc(-c2ccccc2)n1-c1ccccc1 was read as DT40 TDP1 CPT inconclusive, IL1B secr inh inactive, HT1080 IDH1KD tx inactive, TDP1 cell noCPT inconclusive and HT1080NT lethal inactive.
CC(C)(C)NC(=O)N1c2ccccc2Sc2ccccc21 was read as DT40 TDP1 CPT inactive, IL1B secr inh inactive, HT1080 IDH1KD tx inactive, TDP1 cell noCPT inactive and HT1080NT lethal inactive.
CCOc1cc(-c2c(C#N)c(N)nc3c2CCCC3)ccc1O was read as DT40 TDP1 CPT inconclusive, IL1B secr inh inactive, HT1080 IDH1KD tx inactive, TDP1 cell noCPT 21µM and HT1080NT lethal inactive.
